# Hits are enriched below; roughly 21% of the tested compounds scored in any of these assays.
# VP16 counter – counter-screen for ROR gamma inhibitors: Gal4-VP16 reporter; Potency, µM (highest dose often 53.6 µM), inactives show at the top dose activity, negative = inhibition, hits mostly inhibitors; Drosophila S2 Gal4-VP16 UAS-luciferase, luminescence, 20 h; 310,000 tested, 3.5% active;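 note: Gal4-VP16 expression switched on by copper sulfate through the metallothionein promoter; potency is the fitted concentration of half-maximal effect; nearly all actives have a fitted effect of over 50% in size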
# IL-1B inflam inh – inflammasome signaling inhibition, IL-1 beta readout | THP-1 LPS/ATP IL-1B secretion, AlphaLISA, 16 h; active compounds read low | 360,000 tested, 4.7% active | activity change, % at 57.5 µM; in the data active = activity change below about -50%; inconclusive = mostly about -30% to -49%
#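 Secreted IL-1B measured by AlphaLISA bead assay after 16 h compound exposure of THP-1 cells; compounds (final up to 57.5 uM) added 1 h before LPS (250 ng/mL) and ATP (1.25 mM) stimulation; lower signal means less secretion.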
# DT40 TDP1 CPT – DT40-hTDP1 cell growth loss with CPT | 420,000 tested, 12% active | AID 686979 | Potency, µM (doses to about 46.2 µM), for the others: at the highest dose activity change, negative = growth inhibition, most hits filed as inhibitors | chicken DT40 Tdp1-/-;hTDP1 cells + 20 nM CPT, ATP luminescence, 48 h; note: potency is the fitted concentration of half-maximal effect; nearly all actives have a fitted effect of over 55% in size
#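 Chicken DT40 Tdp1-/- cells stably complemented with human TDP1 were seeded at 400 cells/well in medium containing 20 nM camptothecin, exposed to pin-transferred compounds, and grown at 37 °C for at least 48 hr. Viability was read as ATP luminescence.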
# TDP1 cell noCPT – qHTS for Inhibitors of human tyrosyl-DNA phosphodiesterase 1 (TDP1): qHTS in cells in absence of CPT; DT40 Tdp1-/- hTDP1 cells, no CPT, ATP luminescence, 48 h; Potency, µM (titrated, usually from 46.2 µM), inactives show at the highest dose activity change, negative = growth inhibition, most hits filed as inhibitors; 420,000 tested, 15% active; note: potency is the fitted concentration of half-maximal effect; nearly all actives have a fitted effect of over 55% in size
#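 Compound effects on proliferation are scored in DT40 Tdp1-/-;hTDP1 cells in the absence of CPT. ATP levels (CellTiter-Glo luminescence) are recorded after a ≥48 hr, 37 °C incubation.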
# ELG1 DNA repair – ELG1-dependent DNA repair inhibition | HEK293T ELG1-luciferase reporter, luminescence, 16 h; DNA damage induced by 5-fluorouridine | Potency, µM (highest dose often 46.1 µM), inactives show at the top dose activity change, negative = inhibition, usual class: inhibitors | 330,000 tested, 2.3% active; note: potency is the fitted concentration of half-maximal effect; nearly all actives have a fitted effect of over 55% in size
#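 Quantitative HTS, concentration-response format. 2,000 cells/well co-treated with 5-fluorouridine and compound, 16 hr in 5% CO2 at 37 °C; ONE-Glo luminescence read after 30 min.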
# RORgamma inh – blocks mouse ROR gamma transcriptional activity. AID 2551. Potency, µM (top dose mostly 53.6 µM), for inactives: at the top dose activity change, negative = inhibition, hits mostly inhibitors. P51450. Drosophila S2 Gal4-RORgamma UAS-luciferase reporter, 20 h. 310,000 tested, 5.4% active; note: potency is the fitted concentration of half-maximal effect; nearly all actives have a fitted effect of over 60% in size
# Target sequence (P51450 whole entry, looked up, the tested form may be a part): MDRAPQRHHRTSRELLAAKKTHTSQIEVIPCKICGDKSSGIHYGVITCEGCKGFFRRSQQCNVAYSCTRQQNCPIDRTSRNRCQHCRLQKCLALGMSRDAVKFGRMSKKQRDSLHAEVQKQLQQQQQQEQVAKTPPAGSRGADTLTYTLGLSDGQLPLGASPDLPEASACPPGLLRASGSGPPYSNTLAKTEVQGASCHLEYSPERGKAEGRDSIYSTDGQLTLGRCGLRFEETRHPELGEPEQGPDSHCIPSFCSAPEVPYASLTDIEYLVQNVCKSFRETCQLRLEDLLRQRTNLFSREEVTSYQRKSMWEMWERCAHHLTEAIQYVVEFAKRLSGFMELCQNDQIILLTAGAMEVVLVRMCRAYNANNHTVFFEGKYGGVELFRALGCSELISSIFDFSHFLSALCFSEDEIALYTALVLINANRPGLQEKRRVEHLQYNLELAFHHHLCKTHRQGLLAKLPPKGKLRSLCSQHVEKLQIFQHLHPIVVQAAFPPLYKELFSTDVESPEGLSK
#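 Stable Schneider cell line, Gal4 DNA-binding domain fused to ROR gamma, UAS-luciferase. Cmpd 1 hr RT → CuSO4 700 uM final → 20 hr RT → luciferase reagent 10 min → luminescence.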
# The depositor's hits bear a star; ? = inconclusive; / = no result given; [ ] = dose if it differs, or a comment. Unless noted, calls come from the whole dose curve; as a rule, active = well fitted curve in the direction sought with a large enough effect; inconclusive = small, poorly fitted or top-dose-only effect, or another doubt; inactive = no such curve, though single readings can be large; an effect the other way counts as inactive or inconclusive. % is set by controls: 0 for no effect and ±100 for the full control effect.
SMILES,VP16 counter,IL-1B inflam inh,DT40 TDP1 CPT,TDP1 cell noCPT,ELG1 DNA repair,RORgamma inh
Cc1nn(-c2ccccc2)c2c1C1(C(=O)N(C(C)C)c3ccccc31)C(C#N)=C(N)O2 (stereo unspecified),?,1,9.2µM*,16µM*,0%,?
Cc1ccc(NC(=O)CN(C)Cc2cccs2)cc1Cl,7%,-17,?,21µM*,-1%,16%
C#CCN(C[C@@H]1[C@@H](OC(=O)NCCCCCC)[C@@H](OC(=O)NCCCCCC)Cn2c(=O)n(CCCCCC)c(=O)n21)S(=O)(=O)c1ccc(C)cc1,/,3,?,?,/,/
COc1ccccc1C(=O)NNC(=O)C(=O)Nc1ccc(C)c(Cl)c1,-18%,-9,?,?,-4%,?
Cc1cc(C)n(CC(=O)n2nc(C)cc2C)n1,5%,28,1%,-29%,0%,0.32µM*
COc1cccc(CNC(=O)c2ccc(CSc3nc4ccncc4n3Cc3cccc(C)c3)cc2)c1,/,/,21µM*,16µM*,/,/
CCCCN(C(=O)CSc1nnc(-c2ccccc2OC)n1C)c1c(N)n(Cc2ccccc2)c(=O)[nH]c1=O,-8%,-4,-4%,-9%,?,-2%
O=C(CN1C(=O)C2CCCCN2c2ccc(C(=O)N3CCCC3)cc21)NCc1cccc(F)c1 (stereo unspecified),/,/,-22%,-16%,/,/
Cc1ccc(Cl)cc1NC(=S)N(Cc1cccs1)C1CCCC1,?,-15,-12%,-1%,-1%,18µM*
CCN(CC)c1ccc(C=C2C(=O)OC(c3ccccc3)OC2=O)cc1 (stereo unspecified),8%,7,5%,-21%,?,-15%
O=C(NCCc1c[nH]c2ccccc12)Nc1ccccc1,1%,-26,-5%,?,10%,34%
COC1=CC(=O)OC(c2cccc(C(F)(F)F)c2)C1 (stereo unspecified),/,-8,7%,14%,/,/
O=C(NCC(=O)N1CCN(Cc2ccccc2)CC1)c1ccc(Cl)cc1,14%,?,?,?,?,32%
CCOC(=O)c1c(C)n(-c2ccc(F)cc2)c2ccc(O)cc12,-14%,7,4%,-2%,-17%,-29%
O=C1N/C(=C\c2ccccc2)c2ccccc21,/,34,21µM*,23µM*,21%,-1%[0.365 µM]
COc1ccccc1CNc1ncnc2c1nnn2C,/,/,15%,-3%,/,/
Cc1cccc(C)c1NC(=O)C1(C)CSCC(=O)N1CCCn1ccnc1 (stereo unspecified),/,-10,12%,10%,/,/
C=CCn1c(C)nnc1SCC(=O)c1[nH]c(C)c(C(C)=O)c1C,-12%,59,-29%,-19%,4%,-7%
Cc1ccc(NC(NC(=O)c2cccs2)C(Cl)(Cl)Cl)cc1 (stereo unspecified),-5%,22,?,?,-12%,22%
Cc1cc(-c2cccc([N+](=O)[O-])c2)nc2ccccc12,13%,10,15%,-11%,?,12%
COc1ccccc1NS(=O)(=O)c1cccc(C(=O)N2CCN(C/C=C/c3ccccc3)CC2)c1,2%,-1,21µM*,21µM*,?,2%
COc1ccc(-c2csc(-c3nc(-c4ccc(Br)s4)cs3)n2)cc1F,/,/,2%,-9%,/,/
COc1ccc(CCNc2ccncn2)cc1,?,-5,9.2µM*,15µM*,18%,?
COc1cccc(CNC(=O)c2cc3c(=O)oc4ccc(C)cc4c3s2)c1,/,/,?,21µM*,/,/
CCOC(=O)c1cnc2c(ccc3ccccc32)c1Cl,27%,-12,3%,-4%,?,-21%
SMILES,VP16 counter,IL-1B inflam inh,DT40 TDP1 CPT,TDP1 cell noCPT,ELG1 DNA repair,RORgamma inh
CCN(CC)CCC(=O)N1c2ccccc2Sc2ccc(C(F)(F)F)cc21,-4%,/,-129%,-107%,/,-1%
CO[C@H]1COC(=O)C/C=C\[C@H](C)[C@H](OC)COC(=O)[C@@H](C)NC(=O)C/C=C\[C@@H]1C,-2%[10 µM],/,/,/,/,8%[10 µM]
CCCCOc1cccc(C(=O)NC(=S)Nc2cccc(C(F)(F)F)c2)c1,2.8µM*,-9,?,29µM*,7%,4.5µM*
CC(O)(CS(=O)(=O)Cc1ccccc1)c1ccccc1Cl (stereo unspecified),-1%,-8,-29%,13%,-16%,5%
O=C(CNc1ccccc1F)Nc1cccc(S(=O)(=O)N2CCCCC2)c1,/,-8,-17%,-21%,0%,/
COc1ccc(-c2nc3c(C)cc(Br)cn3c2Cc2ccccc2)cc1OC,/,-2,7.3µM*,6.5µM*,/,/
COc1ccccc1CN(C)CC(=O)Nc1cccc(S(=O)(=O)N2CCCC2)c1,/,-16,?,23µM*,-27%,/
O=C1Nc2cc(C(=O)N3CCN(Cc4ccccc4)CC3)ccc2SC1N1CCOCC1 (stereo unspecified),23%,-18,23µM*,?,-13%,35%
C[C@@H]1[C@H](c2ccccc2)OCCS(=O)(=O)N1Cc1ccccc1F,/,/,?,13µM*,/,/
CCNC(=O)c1c(C)oc2ncn(C)c(=O)c12,/,/,-9%,-19%,/,/
